{"source": "PubChem BioAssay AID623959", "about": "(National Center for Advancing Translational Sciences (NCATS), 2012)", "note": "The whole screen tested about 1,400 compounds, of which fewer than 10 were called active. Inconclusive results (about 8%) are left out. The call rests on the fitted dose curve; in most records, active means well fitted curve in the direction sought with a large enough effect; inconclusive means small, poorly fitted or top-dose-only effect, or another doubt; inactive means no such curve, though single readings can be large or run the other way. A selection follows.", "data": [{"target": "Transient receptor potential cation channel subfamily V member 1 (Homo sapiens) (UniProt Q8NER1)", "sequence (Q8NER1 whole entry, looked up)": "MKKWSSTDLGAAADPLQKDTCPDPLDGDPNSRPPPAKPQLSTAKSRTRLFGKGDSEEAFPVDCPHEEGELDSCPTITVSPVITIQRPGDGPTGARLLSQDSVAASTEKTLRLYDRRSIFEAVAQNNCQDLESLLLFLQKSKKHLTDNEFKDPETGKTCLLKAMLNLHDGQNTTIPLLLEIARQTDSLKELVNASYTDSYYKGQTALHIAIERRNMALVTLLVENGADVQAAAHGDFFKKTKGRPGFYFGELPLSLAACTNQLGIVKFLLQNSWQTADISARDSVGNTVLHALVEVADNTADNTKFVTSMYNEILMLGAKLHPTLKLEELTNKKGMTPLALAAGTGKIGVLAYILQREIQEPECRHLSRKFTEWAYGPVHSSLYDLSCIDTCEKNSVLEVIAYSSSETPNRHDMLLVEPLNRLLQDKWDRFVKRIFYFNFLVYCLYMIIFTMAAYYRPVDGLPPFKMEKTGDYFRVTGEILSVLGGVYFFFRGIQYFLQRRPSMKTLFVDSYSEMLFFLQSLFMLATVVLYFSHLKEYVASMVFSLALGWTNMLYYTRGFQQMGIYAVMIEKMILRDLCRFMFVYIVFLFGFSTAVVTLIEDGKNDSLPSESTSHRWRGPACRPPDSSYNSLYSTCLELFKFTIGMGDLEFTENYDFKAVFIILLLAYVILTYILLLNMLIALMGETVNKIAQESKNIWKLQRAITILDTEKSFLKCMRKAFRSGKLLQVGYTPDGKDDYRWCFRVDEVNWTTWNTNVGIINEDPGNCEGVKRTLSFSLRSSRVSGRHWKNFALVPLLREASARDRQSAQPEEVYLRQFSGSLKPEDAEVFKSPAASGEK", "experiment": "qHTS Assay for Compounds that Act as Potentiators of the Vanilloid Receptor 1: Hit Validation; further: % of control where 0% means no effect", "conditions": "TRPV1-expressing cells, Fluo-8 calcium influx, capsaicin EC20; series mostly up to 42.1 µM; activity change, positive = potentiation: at the top concentration", "from_the_text": "The transient receptor potential ion channel, family V, number 1, (TRPV1) is one of the most important molecular transducers of painful stimuli and a potential target for analgesic drug development. Although recent clinical trials with orthosteric antagonists have not produced a successful drug because of a hyperthermia side effect and their tendency to block thermal noxious pain, this ion channel is undeniably well placed in the pain pathway, and the idea of blocking pain signals before they enter the CNS is an excellent concept and of proven efficacy when TRPV1 agonists are used. We propose a new approach involving allosteric modulation to impose an activity-dependent constraint within the context of inflammation and tissue damage that would alter the responsiveness of the channel in a way that an orthosteric vanilloid antagonist cannot achieve. We believe that the allosteric modulator approach has not been explored for this target. The main goal of this proposal is to identify additional, new, potent allosteric modulators of TRPV1 that can be used to investigate TRPV1 function. Our recent report provides evidence of proof of concept, but the compounds are just at the edge of utility in terms of potency. […] The question of whether they can be used as analgesic agents is complex, but if suitable compounds are identified then testing for analgesic properties will be conducted. Compounds identified as agonists were re-tested in the primary screen for hit validation. NIH Chemical Genomics Center [NCGC] NIH Molecular Libraries Probe Centers Network [MLPCN] MLPCN Grant: MH089480 Assay Submitter (PI): Michael Iadarola, National Institute of Dental and Cranofacial Research\nUpon TRPV1 activation in TRPV1 cells, the channel opens and extracellular cations flow through the channel into the cytosol. A calcium binding dye (Fluo-8) becomes fluorescent when bound to calcium. This dye is pre-loaded into cells and is used as a marker for calcium influx. The amount of accumulated calcium is precisely quantified using the FDSS kinetic reader and the calcium dye. For the HTS assay, freshly prepared cells are plated at a density of 2000/well in 3 ul medium in 1536-well plates and cultured overnight at 35.5C. Cells will be loaded with 1 ul of the homogeneous calcium dye (ABD Bioquest) at room temperature for 40 to 90 minutes. Plates will be loaded into the FDSS kinetic reader and a 1 sec / cycle for 10 second baseline signal will be measured. Compound library will then be added with a pintool at 23 nl and measured kinetically for 3 minutes. This portion of the read is considered the agonist portion of the screen. Following the 3 minutes of incubation, an on board pipettor will deliver 1 ul of capsaicin for a final concentration equal to the EC20. Signal will be measured kinetically for an additional 2 minutes. This portion of the read is considered the allosteric enhancer portion of the screen. The FDSS reader has a standard filter set capable of measuring calcium bound Fluo-8 (ex=480 and em=520 nm).", "values": [{"smiles": "CCOC(=O)C1=C(O)C(=O)N(CCCn2ccnc2)C1c1ccc(C)cc1", "note": "(configuration not stated)", "activity change, positive = potentiation": "6.89% (inactive)"}, {"smiles": "Cc1oc(-c2cccs2)nc1CS(=O)CC(=O)NCCc1ccccc1", "note": "(configuration not stated)", "activity change, positive = potentiation": "-3.43% (inactive)"}, {"smiles": "Cc1ccc(NC(=O)CCn2nc(C)cc2C)cc1", "activity change, positive = potentiation": "-6.67% (inactive)"}, {"smiles": "CC(C)c1ccc(OCC(=O)Nc2ccncc2)cc1", "activity change, positive = potentiation": "-38.4% (inactive)"}, {"smiles": "Cc1cc(C)c(NS(=O)(=O)c2ccc(NC(=O)CCC(=O)O)cc2)c(C)c1", "activity change, positive = potentiation": "-6.46% (inactive)"}, {"smiles": "O=C(Cc1nc2ccccc2[nH]1)c1ccc(Cl)cc1", "activity change, positive = potentiation": "3.7% (inactive)"}, {"smiles": "CC(=O)Nc1cc(-c2ccccc2)ccc1O", "activity change, positive = potentiation": "-32.7% (inactive)"}, {"smiles": "CCN1C(=O)[C@@H]2[C@H](C1=O)[C@@H]1C(=O)Nc3ccccc3C(=O)N1[C@@H]2c1ccc(Br)cc1", "activity change, positive = potentiation": "2.73% (inactive)"}, {"smiles": "CCC(C)Sc1cccc(-c2nc3ccc(Cl)cn3c2NCc2ccccc2)c1", "note": "(configuration not stated)", "activity change, positive = potentiation": "-38.7% (inactive)"}, {"smiles": "COc1ccc(CNC(=S)Nc2cccc(F)c2)cc1", "activity change, positive = potentiation": "-32.8% (inactive)"}, {"smiles": "CC(=O)NCC(=O)N(Cc1ccco1)C1(C(=O)NC2CCCC2)CCCCC1", "activity change, positive = potentiation": "2.18% (inactive)"}, {"smiles": "Cc1cnc(NC(=O)c2cc3c(s2)CCCC3)s1", "activity change, positive = potentiation": "-38.8% (inactive)"}, {"smiles": "COc1ccc(C(=O)Nc2nc3ccccc3s2)cc1", "activity change, positive = potentiation": "-36% (inactive)"}, {"smiles": "CCN1C(=O)[C@@H]2[C@@H](c3ccc(-c4ccc(F)cc4)cc3)N3CCCC[C@@]3(C(=O)OC)[C@@H]2C1=O", "activity change, positive = potentiation": "-8.18% (inactive)"}, {"smiles": "COc1cc(C)nc(-c2csc(C)n2)n1", "activity change, positive = potentiation": "7.2% (inactive)"}, {"smiles": "Cc1ccc(OCC(=O)c2c[nH]c3ccccc23)c([N+](=O)[O-])n1", "activity change, positive = potentiation": "-9.4% (inactive)"}, {"smiles": "CCc1ccc(/C=C2/SC(N3CCOCC3)=NC2=O)cc1", "activity change, positive = potentiation": "-37.3% (inactive)"}, {"smiles": "CC1CCN(C(=O)c2cc(-c3ccc4c(c3)OCO4)on2)CC1", "activity change, positive = potentiation": "-36.7% (inactive)"}, {"smiles": "Cc1cccnc1NC(N)=S", "activity change, positive = potentiation": "-7.17% (inactive)"}, {"smiles": "CC(C)(C)c1ccc(C(=O)NNC(=O)C2CCCCC2)cc1", "activity change, positive = potentiation": "-33.1% (inactive)"}, {"smiles": "CC(C)C[C@H](NC(=O)c1nc[nH]c1C(=O)N1CCC(C)CC1)C(=O)OCc1ccccc1", "activity change, positive = potentiation": "-10.6% (inactive)"}, {"smiles": "COc1ccc(NC(=O)CCCSc2nc(-c3ccco3)cc(C(F)(F)F)n2)cc1OC", "activity change, positive = potentiation": "-38.7% (inactive)"}, {"smiles": "O=C(O)c1ccc(Br)cn1", "activity change, positive = potentiation": "-5.55% (inactive)"}, {"smiles": "Cc1c(Cl)ccc2sc(NC(=O)c3ccco3)nc12", "activity change, positive = potentiation": "-36% (inactive)"}, {"smiles": "COc1ccc(CCNC(=O)c2noc3c2CCCC3)cc1OC", "activity change, positive = potentiation": "-9.36% (inactive)"}, {"smiles": "COc1cccc(CNC(=S)Nc2cccc(Cl)c2C)c1", "activity change, positive = potentiation": "-38.9% (inactive)"}, {"smiles": "Cc1nc([N+](=O)[O-])c(C(=O)OCc2ccccc2)n1C", "activity change, positive = potentiation": "-4.18% (inactive)"}]}]}
